In PubChem BioAssay AID485317 (Broad Institute, 2010) one finds inhibition data, which are given here for 57 compounds.

About 11,000 (3.8%) of roughly 290,000 compounds were called active. The sample as a whole holds a higher share of actives than the screen did. Unmarked numbers belong to inactive results.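 Rule for the calls: active = mean replicate inhibition above about 79%, with every replicate also reaching it (limit read from the data); inconclusive = only one of the two criteria met; inactive = mean below limit and not every replicate reaching it.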

The assay deals with FAD-linked sulfhydryl oxidase ALR (Homo sapiens) (UniProt P55789). The assay can be described thus: inhibitors of human ALR sulfhydryl oxidase, primary screen, biochemical, H2O2 detection, HRP-luminol luminescence, single point (AID 485317). As to conditions: purified ALR, DTT oxidation, hits give high values, concentration not given here.
Sequence of FAD-linked sulfhydryl oxidase ALR (Homo sapiens) (P55789 whole entry, looked up): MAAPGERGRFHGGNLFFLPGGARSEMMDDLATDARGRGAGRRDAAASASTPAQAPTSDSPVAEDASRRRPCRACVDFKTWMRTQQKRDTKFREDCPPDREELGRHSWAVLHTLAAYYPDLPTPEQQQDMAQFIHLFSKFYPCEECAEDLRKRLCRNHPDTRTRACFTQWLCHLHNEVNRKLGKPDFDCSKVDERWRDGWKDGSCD
Broadly, the inhibition is the change of the read-out against control, counted positive when it falls. Turning to `Cc1cccc(C(=O)NCCCN2CCCC2=O)c1`, the inhibition is -1.37%.
In the case of `COc1ccc2c(c1)C=CC1(O2)N(CCO)c2ccccc2C1(C)C` (configuration not stated), the inhibition was -8.22%.
Consider `S=c1[nH]nc(COc2ccccc2)n1-c1ccccc1`, for which the inhibition was 31.7%.
For `CCOC(=O)N1CCN(C(=O)c2ccccc2SCC(=O)NCC2CCCCC2)CC1`, the inhibition was -0.603%.
In the case of `COc1ccc(NC(=O)CN(C)C(=O)c2ccc(NC3CC3)c([N+](=O)[O-])c2)cc1`, the inhibition is 9.73%.
As for `C=C1CCC(N(O)c2cc(C)on2)C(=C)CCC2C1CC2(C)C` (configuration not stated), the inhibition is 4.12%.
Under `COc1ccccc1NC(=O)/C=C/C(=O)O` stands -9.66%.
Under `Oc1ccccc1N1CCN(C(=S)NCc2ccccc2)CC1` stands 96.4% (active); under `CCCCCNC(=O)C1c2ccccc2Oc2ccccc21`, -7.1%.
With `COc1ccc(-c2c(C#Cc3ccsc3)c3cc(-c4ccc(CN5CCOCC5)cc4)ccc3n2C)cc1`, the inhibition was -4.78%.
For the compound `S=c1[nH]nc(Nc2ccccc2)s1`, the inhibition was 98.6% (active).
Regarding `O=C(NCCSc1ncc(-c2ccccc2)[nH]1)c1ccco1`, the inhibition is 4.62%.
As to `CC(C)n1c(COc2ccccc2)nc2ccccc21`, the inhibition is 14.1%.
Take `Cc1ccc(S(=O)(=O)NC(C)C(=O)NCc2ccc(Cl)cc2)cc1` (configuration not stated): the inhibition was 10.6%.
Consider `Cc1nc(-c2ccc(F)cc2)c(CC(=O)Nc2cc(S(=O)(=O)N3CCCCC3)ccc2C)s1`, for which the inhibition was -9.47%.
`CCOC(=O)c1sc(NC(=O)CSc2nc(O)c(Cc3ccccc3)c(=O)[nH]2)nc1C`: the inhibition was 98.6% (active).
With `Oc1c(C=Nc2cccc3nsnc23)ccc2ccccc12`, the inhibition was 25.2%.
As for `O=C(NCc1ccco1)c1ccc([N+](=O)[O-])cc1Cl`, the inhibition is -19%.
On to `COc1cccc(NC(=O)NCc2ccc(F)cc2)c1`, for which the inhibition is -2.14%.
With `S=C(NN=C1CCN(Cc2ccccc2)CC1)NC1CCCCC1` the figure was 94.2% (active); with `O=c1[nH]c(SCc2ccccc2)nnc1-c1ccccc1`, -6.49%.
As for `COc1ccccc1-n1ccnc1SCC(=O)NC(C)(C)C`, the inhibition is 17.9%.
As for `O=C(Nc1ccc2c(c1)OCO2)C1CC1(Cl)Cl` (configuration not stated), the inhibition is -6.35%.
For the compound `Cc1ccc(C(=O)NNC(=O)CSc2nnc3ccccn23)cc1`, the inhibition is -4.37%.
`O=C(CN1C(=O)NC2(CCCC2)C1=O)Nc1cc(C(F)(F)F)ccc1N1CCOCC1`: the inhibition is -1.5%.
On to `CCOc1ccc2[nH]c(C(=O)N/N=C/c3cccc(OC)c3OC)cc2c1`, for which the inhibition was -44.7%.
With `C/C(=N\Nc1ncc(Cl)cc1Cl)c1cccs1` the figure was 0.466%; with `O=C(COC(=O)c1ncc(Cl)c(Cl)c1Cl)NNC(=O)c1ccccc1`, 8.83%.
Under `Cc1nnc(SCc2cccc(Cl)c2)n(N)c1=O` stands -0.251%; under `O=C(O)c1ccc(Cn2c(=S)[nH]c3cc(Cl)ccc3c2=O)cc1`, 94.9% (active).
For `COc1ccc(C(=O)Nc2ccc(N3CCC(C)CC3)cc2)cc1Br`, the inhibition is -4.62%.
With `Cc1cc(C)c(S(=O)(=O)N2CCC(C(=O)OCc3c(C)noc3C)CC2)c(C)c1` the figure was -4.27%; with `Clc1ccccc1CSc1nnc(-c2ccco2)c(-c2ccco2)n1`, 100% (active); with `O=C(c1cn(-c2ccccc2)nc1-c1cccnc1)N1CCN(S(=O)(=O)c2ccccc2F)CC1`, -0.713%.
On to `Cc1ccc(C(=O)CSc2nnc(Cn3nnc4ccccc43)n2C)cc1`, for which the inhibition is 39.7%.
`CC(=O)Nc1ccc(Nc2c3ccccc3nc3ccccc23)cc1`: the inhibition was 89.9% (active).
On to `COc1ccc(-c2nnc(SCC(=O)c3ccco3)n2-c2ccccc2)cc1`, for which the inhibition was -5.92%.
On to `CCN1C(=O)[C@@H]2[C@@H](c3ccc(-c4ccccc4)cc3)N3CCCC[C@@]3(C(=O)OC)[C@@H]2C1=O`, for which the inhibition is -1.67%.
In the case of `CC(C)(C)n1nc(Cc2cccc3ccccc23)c(C#N)c1N`, the inhibition is -16.1%.
On to `CCN(CC)c1ccc(NC(=O)CN2CCN(c3ccccn3)CC2)cc1`, for which the inhibition is 99.3% (active).
As to `O=[N+]([O-])c1ccc(O)c(/C=N/Nc2ccccc2[N+](=O)[O-])c1`, the inhibition is -10.4%.
In the case of `CC(C)N(C(=O)CN1CCN(S(=O)(=O)c2ccc(Br)s2)CC1)C(C)C`, the inhibition was -3.29%.
As for `COc1ccc(C(=O)/C=C/c2ccc(-c3ccccc3)cc2)cc1CSCC(=O)O`, the inhibition was 99.2% (active).
With `O=[N+]([O-])c1ccc(N2CCN(CC(O)COc3ccccc3)CC2)cc1` (configuration not stated) the figure was 6.12%; with `Cc1cccc(CSc2nnc(C)c(=O)n2N)c1`, -4.99%.
With `CCOC(=O)c1sc2nc(CSCC(=O)OCc3ccc(C(=O)OC)o3)[nH]c(=O)c2c1C`, the inhibition is 91.5% (active).
With `CCN(CC(=O)NCc1ccc(Cl)cc1)C(=O)c1c(C)noc1C` the figure was -1.1%; with `COc1ccc(C(=O)CSc2nnc(-c3ccco3)o2)cc1`, 19.8%.
Under `O=C(/C=C\c1cn(-c2ccccc2)nc1-c1cccs1)N1CCOCC1` stands -5.03%; under `CCC(C)c1ccc(NC(=O)COC(=O)C2CCCC2)cc1` (configuration not stated), 0.804%.
For `S=C(NCCc1ccccc1)N1CCCCC1`, the inhibition was -4.5%.
Under `CC(=O)c1c(C)[nH]c(C(=O)COC(=O)c2cccs2)c1C` stands -7.6%.
As for `CCN(CC)CCNC(=O)c1ccc(NC(=O)c2cc(-c3ccncc3)nc3ccccc23)cc1`, the inhibition is -5.03%.
For `COc1ccc(S(=O)(=O)N2CCOC23CCN(S(=O)(=O)c2ccc([N+](=O)[O-])cc2)CC3)cc1`, the inhibition is 0.209%.
As for `CN(C)C(=O)COC(=O)c1cccc(S(=O)(=O)N2CC3(C)CC2CC(C)(C)C3)c1` (configuration not stated), the inhibition is -0.802%.
Regarding `CCOC(=O)c1cccc(NC(=O)c2ccc(F)cc2F)c1`, the inhibition is 6.05%.
On to `COc1ccc(C2CC(c3cccs3)=NN2C(=O)CCC(=O)O)cc1OC` (configuration not stated), for which the inhibition is 5.58%.
